According to PubChem BioAssay (NCI):
About 83,000 compounds went through this panel and 20% of them were active in at least one assay; those are over-represented in the sample as a whole.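 Cells were grown in 96-well plates and exposed to the test compound at a single concentration for 48 hours; results are reported as percent growth, with values below 10 considered active.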 The source made the active and inactive calls.

These molecules were tested on HCT-15 colon (assay: NCI-60 one-dose screen, 48 h (100 = growth as untreated, 0 = no growth, -100 = all killed)). Conditions: 10 µM unless noted.
Procedure: Growth inhibition of the HCT-15 human tumor cell line is measured as a screen for anti-cancer activity. Cells are grown in 96 well plates and exposed to the test compound for 48 hours. Compounds are tested at a single concentration, which is 10^-5 M for most compounds. The reported endpoint is percent growth (GI% or GIPRCNT), where numbers from 0 - 100% represent growth inhibition, and numbers from -100% - 0 represent cell death. For example, a value of 40 represents 60% growth inhibition. A value of 0 means no net growth occurred over the course of the experiment. A value of -40 indicates 40% of cells at the beginning of the experiment died by the end of the experiment. A value of -100 means all cells are dead at the end of the experiment.
NCI-60 Human Tumor Cell Lines Screen was performed using the standard one-dose NCI protocol, which is described in more detail at https://dtp.cancer.gov/discovery_development/nci-60/default.htm.
Compounds with GIPRCNT values below 10 were considered active. Activity score was based on GIPRCNT using the following formula: […]
Score is 0 for GIPRCNT values of 100 or above, 50 for GIPRCNT values of 0, and 100 for GIPRCNT values of -100.
In the case of `CN(c1cc2ncc(=O)[nH]c2cc1NC(N)=NCc1ccc(Cl)cc1)C1CCCCC1`, the growth is reported as 99.9% (inactive).
`CCn1cc(C(=O)NNC(=S)Nc2ccc(C)cc2)c(=O)c2ccc(C)nc21` was tested, and the growth was 103% (inactive).
`CN(C)S(=O)(=O)c1cccc(C(=O)Nc2nc(-c3ccc(F)c(F)c3)cs2)c1` was tested, and the growth was 61.3% (inactive).
With `Cc1ccc(NC(=O)c2sc3nc(C)c(Br)c(C)c3c2N)cc1` the growth was 93.4% (inactive).
For `Oc1c(Br)cc(Br)c2ccc(Cn3cc(-c4ccccc4C(F)(F)F)nn3)nc12`, the growth was 62.7% (inactive).
`O=S(=O)(NCCCNc1nccc(-c2c(-c3ccc(F)c(O)c3)nc3sccn23)n1)c1ccccc1` was tested, and the growth was 68.5% (inactive).
`O=C1c2ccc3c4c5ccc(c24)C(=O)N1CCCOCCCCOCCCNCc1ccc(cc1)CNCCCOCCCCOCCCN(C3=O)C5=O` was tested, and the growth was -41% (active).
`COC(=O)c1c2c(c(C)[n+]([O-])c1C)C(=O)C(NCc1cccc(OC)c1)=CC2=O` was tested, and the growth was 11.9% (inactive).
For `CC(=O)O[C@@H]1C[C@]2(C(C)C)O[C@@]1(C)[C@@H]1CCC(C)=C1[C@@H]2OC(=O)/C=C/c1ccccc1`, the growth was 87.2% (inactive).
In the case of `CCCCCOC(=O)c1c(C)[nH]c(/C=C2\N=C(c3ccc[nH]3)C=C2OC)c1C`, the growth is reported as -28.8% (active).
For `Cn1cc(-c2csc(-c3c[nH]c4ccc(Br)cc34)n2)c2ccnc(Cl)c21`, the growth was -0.791% (active).
`CCOC(=O)c1c(NC(=O)c2cccc(C(F)(F)F)c2)sc2c(CN(C)C)c(O)ccc12` was tested, and the growth was 10.6% (inactive).
In the case of `O=S(=O)(Nc1cc(F)cc(Cl)c1)c1ccc(-c2cnc(C3CC3)o2)cc1`, the growth is reported as 25.4% (inactive).
For `NC(=O)CSc1oc(-c2ccccc2)nc1S(=O)(=O)c1ccc(Br)cc1`, the growth was 90.6% (inactive).
For `CC(C)COc1nc2c(c(=O)n(C)c(=O)n2C)n1C`, the growth was 97% (inactive).
`O=C(Nc1cccc(-c2ccc(N3CCOCC3)nn2)c1)Nc1cccc(C(F)(F)F)c1` was tested, and the growth was 68.3% (inactive).
With `COC(=O)[C@]1(C)CCC[C@]2(C)[C@H]3C[C@H]4C(C(C)C)=C[C@]3(CC[C@H]21)[C@@H]1C(=O)CC[C@H](OCCC#N)[C@@H]14` the growth was 84.9% (inactive).
In the case of `CN1CCN(C(=O)c2ccc(NC(=O)c3cc4c(nn3)NCCN4Cc3cc(Cl)ccc3Cl)cc2)CC1`, the growth is reported as 68% (inactive).
`COc1c(B(O)O)cccc1-c1cc(C)c2c(ccc3[nH]ncc32)n1` was tested, and the growth was 95.2% (inactive).
For `COc1cc(C2CC(c3ccc(Nc4nc(Nc5ccc(Cl)cc5)nc(Nc5ccc(Cl)cc5)n4)cc3)=NN2C(C)=O)cc(OC)c1OC` (stereo not given), the growth was 88.9% (inactive).
For `CCCCCCCCCCCCCCCCOCCCOP(=O)(O)C1CCCN(O)C1=O` (stereo not given), the growth was 7.93% (active).
With `CC(C)c1ccc(-n2c(=S)[nH]c3sc4cc(O)ccc4c3c2=O)cc1` the growth was 97.7% (inactive).
In the case of `CCOC(=O)NC(C)C`, the growth is reported as 109% (inactive).
For `CCOC(=O)[C@@H]1CSC(CC)=C(C(=O)O)N1`, the growth was 104% (inactive).
In the case of `Cc1[nH]c(C(=O)Nc2ccccc2OC2CCNCC2)c(Cl)c1Cl`, the growth is reported as 20.2% (inactive).
With `COc1ccc(C2CC(c3ccc(Nc4nc(Nc5ccccc5)nc(Nc5ccccc5)n4)cc3)=NN2C(C)=O)cc1` (stereo not given) the growth was 96.9% (inactive).
For `COc1ccc(C/C(C)=C(\c2ccc(Cl)cc2)c2ccc(OCCN3CCCCC3)cc2)cc1`, the growth was 84.3% (inactive).
In the case of `O=C(Nc1ccccc1)Nc1ncnc2c1ncn2-c1ccc(Cl)cc1`, the growth is reported as 79% (inactive).
In the case of `CNC(=O)c1ccccc1Oc1nc(Nc2cc(OC)c(OC)c(OC)c2)ncc1Br`, the growth is reported as 59.9% (inactive).
`COc1cc2nc3cc([N+](=O)[O-])ccc3c(NCCNCC(C)O)c2cc1OC` (stereo not given) was tested, and the growth was 23.4% (inactive).
For `CCOCCNC1=C(Cl)C(=O)c2ccccc2C1=O`, the growth was 95% (inactive).
For `COc1ccccc1N1CCCCC1`, the growth was 102% (inactive).
`O=C1C(=O)N(Cc2ccc(-c3ccccc3)cc2)c2ccc(OC(F)(F)F)cc21` was tested, and the growth was 10.3% (inactive).
For `COc1cc(/C=C2/C=C(c3ccccc3)N(CCc3ccc(S(N)(=O)=O)cc3)C2=O)cc(OC)c1OC`, the growth was 100% (inactive).
`COc1ccc(-c2cc(-c3cc(OC)c(OC)c(OC)c3)c(C#N)c(=O)n2CCCCC(=O)NO)cc1` was tested, and the growth was 38.4% (inactive).
In the case of `C#CCOC(=O)/C=C/c1cn(-c2ccccc2)nc1-c1ccc(OC)cc1`, the growth is reported as 94.1% (inactive).
For `Cc1ccc2c(Cn3cc(CSc4nc5ccccc5o4)nn3)cc(=O)oc2c1`, the growth was 107% (inactive).
In the case of `C=CC(=O)N1CCN(c2cccc(Oc3nccc(Nc4nnc(-c5ccc(Br)cc5)s4)n3)c2)CC1`, the growth is reported as 40.3% (inactive).
With `CCOC(=O)c1c(C(=O)c2cn(C)c3ccc(Br)cc23)c(-c2cn(C)c3ccc(Br)cc23)n(NC(=O)OC(C)(C)C)c1C` the growth was 89% [100 µM] (inactive).
With `Fc1cccc(Oc2ccc(Nc3ncnc4ccc(OCCCN5CCOCC5)cc34)cc2Cl)c1` the growth was 10.8% (inactive).
